Pol kappa inh-1: qHTS for Inhibitors of Polymerase Kappa. DNA polymerase kappa (Homo sapiens), Q9UBT6. purified Pol kappa, fluorescent DNA synthesis assay, 10 min. Potency, µM (top dose mostly 107 µM), usual class: inhibitors. 400,000 compounds, 0.53% hits. AID 588579, 2011
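Enzyme at 10 nM met test compounds for 15 min at room temperature. Substrate addition (50 nM final) began the reaction, which was monitored by fluorescence at 0 and 10 min.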
POLB inh: qHTS Assay for Inhibitors of DNA Polymerase Beta. P06746. Pol beta primer extension/strand displacement, fluorescence kinetic. Potency, µM (titrated, usually from 114 µM), hits mostly inhibitors. 340,000 compounds, 1.3% hits
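Curves were derived by four-parameter Hill fits of normalized qHTS data. The kinetic fluorescent primer-extension read was taken at 0 and 10 min after 50 nM substrate, following a 15 min room-temperature preincubation of 10 nM enzyme with compounds.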
APEX1 inh: qHTS Assay for Inhibitors of the Human Apurinic/apyrimidinic Endonuclease 1 (APE1) | Potency, µM (top dose mostly 65.8 µM), hits mostly inhibitors | AID 2517, 2012 | 350,000 compounds, 0.35% hits | DNA repair nuclease/redox regulator APEX1 (Homo sapiens), P27695 | recombinant APE1, TAMRA/BHQ-2 abasic DNA cleavage fluorescence; note: nearly all actives have a fitted effect of over 55% in size
Target sequence (P27695 whole entry, looked up): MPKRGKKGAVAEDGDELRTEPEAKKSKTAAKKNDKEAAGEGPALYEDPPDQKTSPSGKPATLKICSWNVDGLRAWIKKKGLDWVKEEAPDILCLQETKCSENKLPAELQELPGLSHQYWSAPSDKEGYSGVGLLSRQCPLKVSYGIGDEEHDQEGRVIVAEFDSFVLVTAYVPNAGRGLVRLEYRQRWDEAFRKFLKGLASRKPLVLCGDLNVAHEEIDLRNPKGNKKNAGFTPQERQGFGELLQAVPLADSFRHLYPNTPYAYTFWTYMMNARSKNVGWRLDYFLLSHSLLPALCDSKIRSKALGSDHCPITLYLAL
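APE1 at 0.75 nM final was preincubated with compound 15 min at room temperature, then 50 nM double-stranded THF abasic-site substrate (5'-TAMRA/3'-BHQ-2) was added. Fluorescence (ex 525/em 598 nm) was read kinetically; third-minus-first read gave activity.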
Pol iota inh: qHTS for Inhibitors of Polymerase Iota; AID 588590, 2011; Pol iota fluorescent replication assay, 10 min; Potency, µM (highest dose often 115 µM), most hits filed as inhibitors; DNA polymerase iota (Homo sapiens), Q9UNA4; 390,000 compounds, 1% hits
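Fluorescent replication assay read twice, at 0 min and 10 min after adding 50 nM (final) substrate. Enzyme (10 nM) and compounds were first incubated 15 min at room temperature; enzyme-free buffer wells were negative controls.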
Pol eta inh-1: qHTS for Inhibitors of Polymerase Eta; DNA polymerase eta (Homo sapiens), Q9Y253; recombinant Pol eta, fluorescent DNA replication assay; Potency, µM (series often up to 114 µM), hits mostly inhibitors; 390,000 compounds, 1.2% hits; AID 588591, 2011
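Pol eta (10 nM) was preincubated with compounds for 15 min at room temperature, after which fluorescent replication substrate (50 nM final) was added to start the reaction. Fluorescence was read kinetically at 0 and 10 min.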
GLS inh: qHTS for Inhibitors of Glutaminase (GLS). Glutaminase kidney isoform, mitochondrial (Homo sapiens), O94925. AID 624170, 2012. GLS enzymatic activity, qHTS titration. 410,000 compounds, 0.21% hits. Potency, µM (titrated, usually from 45.5 µM), usual class: inhibitors
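hKGA; 45 mM KH2PO4 pH 8.2 + 0.02% Tween-20; cpd via pin tool; 1 mM Gln soln; GluOx/HRP/Amplex Red; RT 30 min; fluor. t0 & final.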
PGK validate: qHTS for inhibitors of Phosphogylcerate Kinase: Hit Validation Screen; shares compounds with Pol kappa inh-1; TbPGK coupled GAPDH assay, Kinase-Glo luminescence; Potency, µM (titrated, usually from 57.5 µM), hits mostly inhibitors; 500 compounds, 79% hits; note: nearly all actives have a fitted effect of over 65% in size
Pol iota confirm: qHTS for Inhibitors of Polymerase Iota: Confirmatory Assay for Cherry-picked Compounds; shares compounds with Pol kappa inh-1; 1,500 compounds, 77% hits; Pol iota primer extension, TAMRA/BHQ fluorescence; Potency, µM, hits mostly inhibitors
Pol kappa inh-2: qHTS for Inhibitors of Polymerase Kappa: Confirmatory Assay for Cherry-picked Compounds; shares compounds with Pol eta inh-1; purified Pol-kappa, fluorescent strand-displacement substrate; 920 compounds, 76% hits; Potency, µM, hits mostly inhibitors; AID 720501, 2013
Pol eta inh-2: qHTS for Inhibitors of Polymerase Eta: Confirmatory Assay for Cherry-picked Compounds | shares compounds with Pol eta inh-1 | 2,600 compounds, 64% hits | Pol eta primer extension, TAMRA/BHQ fluorescence, 10 min | Potency, µM, actives largely listed as inhibitors
Of the large screens only hits and unclear results are named; the others gave an inactive call (follow-up assays come after a bar, where shown). Shown are actives, neighbours in structure and some others; about 2.4% of the full set was active somewhere. Calls come from the whole dose curve; as a rule, active = well fitted curve in the direction sought with a large enough effect; inconclusive = small, poorly fitted or top-dose-only effect, or another doubt; inactive = no such curve, though single readings can be large; an effect the other way counts as inactive or inconclusive.

CCOC(=O)c1cnc2ccc(OC(F)(F)F)cc2c1Nc1ccccc1C(=O)O	none (no result: APEX1 inh) | PGK validate inactive
Cc1nc2ccccc2n2c(O)c(CC(=O)O)cc12	Pol kappa inh-1 inconclusive, POLB inh inconclusive, Pol iota inh inconclusive, Pol eta inh-1 79.4µM | Pol kappa inh-2 67 | Pol eta inh-2 inconclusive
O=c1cc2oc3cc(O)c(O)cc3c(-c3ccccc3[N+](=O)[O-])c-2cc1O	Pol kappa inh-1 0.79µM, POLB inh 0.32µM, APEX1 inh 0.13µM, Pol iota inh inconclusive, Pol eta inh-1 0.79µM | PGK validate 0.29µM | Pol iota confirm 0.75 | Pol eta inh-2 2.1
Cc1ccc(SCC(=O)Nc2ccc(S(=O)(=O)Nc3nccs3)cc2)cc1	Pol iota inh inconclusive, Pol eta inh-1 inconclusive
Cn1c(=O)[nH]c(=O)c2c1nc1n2CCN1Cc1ccccc1	none
CC(NC1=CC(=O)c2cccnc2C1=O)C(O)c1ccccc1 (stereo unspecified)	Pol iota inh 4.47µM, Pol eta inh-1 15.8µM (no result: POLB inh, APEX1 inh) | Pol iota confirm 18.9 | Pol eta inh-2 23.9
COCCCNC(=O)/C(C#N)=C/c1ccc(OCC(=O)O)c(OC)c1	Pol kappa inh-1 22.4µM, POLB inh 3.55µM, Pol iota inh 10µM, Pol eta inh-1 2.51µM, GLS inh 10µM | Pol iota confirm 18.9 | Pol eta inh-2 26.9
O=C1C2C(C(=O)N1/N=C/c1cc([N+](=O)[O-])c(O)cc1O)C1C=CC2C12CC2 (stereo unspecified)	Pol kappa inh-1 50.1µM, POLB inh 11.2µM, APEX1 inh inconclusive, Pol iota inh 20µM, Pol eta inh-1 10µM | Pol iota confirm 42.3 | Pol eta inh-2 30.1
O=C(O)c1cccc(-c2ccc(/C=N/Nc3ccc([N+](=O)[O-])cc3)o2)c1	Pol eta inh-1 inconclusive, GLS inh inconclusive
O=C(O)c1ccc(COc2ccc3ccccc3c2/C=C2/NC(=O)N(Cc3ccc(F)cc3)C2=O)cc1	Pol kappa inh-1 inconclusive, POLB inh 22.4µM, Pol eta inh-1 31.6µM, GLS inh inconclusive | Pol iota confirm inconclusive | Pol kappa inh-2 37.7 | Pol eta inh-2 inconclusive

Screening data from PubChem BioAssay.
